From PubChem BioAssay AID1626 (SRMLSC, 2009)
About 2,000 (0.91%) of roughly 220,000 compounds were called active. About 2% were inconclusive and are not listed. Not all results are given here. Results with a measured potency or affinity are listed apart. Unmarked numbers belong to inactive results. Rule as the data show it: inconclusive = inhibition above about 80% without an active follow-up result; inactive = below that; test concentration not stated here.

Experiment: M. tuberculosis H37Rv growth inhibitors, H37Rv strain (AID 1626);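 also: bacteria incubated seven days before Alamar blue readout; 0% = bacteria only wells and 100% = bacteria with antibiotic wells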
Details: stronger effect = higher value, concentration not given here

In order of rising inhibition:
1. C=CCCCCCCCC(=O)OC  -15.6%
2. CCOC(=O)N1CCN(S(=O)(=O)c2ccc3c(c2)CCN3C(=O)CC)CC1  -14.9%
3. CC1=CC(C)(C)Nc2ccc(OC(=O)CN3C(=O)c4ccccc4C3=O)cc21  -11.5%
4. Cc1cc(N2CCN(C)CC2)nc2ccc(NC(=O)c3cccnc3Cl)cc12  -11.1%
5. O=C(NCc1ccccc1)[C@]1(C(F)(F)F)C[C@H](CCc2ccccc2)CCCO1  -10.1%
6. CC1CC(C)(C)NCc2ccccc21 (centres undefined)  -9.91%
7. CCSc1nnc(NC(=O)C2Cc3ccccc3CN2C(=O)c2ccco2)s1 (centres undefined)  -9.18%
8. Fc1ccc(CSc2nncn2NCc2ccccc2)cc1  -8.84%
9. CC(Nc1ccc(Cl)cc1)c1cc(Cl)ccc1O (centres undefined)  -8.64%
10. COC(=O)CNC(=O)C1CCN(c2nc(C)cc(C)n2)CC1  -8.28%
11. CCOC(=O)N1c2ccccc2C=CC1OCC (centres undefined)  -8.15%
12. CCCCOc1cccc(C(=O)O)c1  -6.88%
13. CSc1ccc(/C=C(/Sc2nnc(-c3ccccc3)o2)C(=O)O)cc1  -6.84%
14. CCCC1(CCC)C(=O)NC(=NCc2ccccc2)NC1=O  -6.66%
15. CCN1CCN(c2cc(C)c3cc(NC(=O)c4ccc(Br)o4)ccc3n2)CC1  -5.55%
16. Nc1nn(-c2cccc(F)n2)cc1-c1ccccc1  -5.22%
17. CSc1nc(N(C)NC(=O)c2ccc(F)cc2)c2ccccc2n1  -5.17%
18. CCOC(=O)Nc1c(C)n(C)n(-c2ccccc2)c1=O  -5.08%
19. N#C/C(=C(/O)c1cccs1)c1nnc2n1CCCCC2  -5.04%
20. Cc1ccc(S(=O)(=O)N2CCCC(C(=O)N(Cc3cccs3)C3CC3)C2)cc1 (centres undefined)  -4.95%
21. Cc1cc(C)cc(Oc2ccc(N)cc2)c1  -4.94%
22. COC(=O)c1ccc(OC(=O)c2ccco2)cc1  -4.94%
23. O=C(c1ccco1)N1CCN(S(=O)(=O)c2ccc(C3CCCCC3)cc2)CC1  -4.85%
24. COC(=O)CC1COc2ccccc2N1C(=O)c1ccc(OC)cc1 (centres undefined)  -4.78%
25. CC1CCCCN1S(=O)(=O)c1ccc(S(=O)(=O)N2CCN(c3ccccc3)CC2)cc1 (centres undefined)  -4.53%
26. CSc1nc(N(C)NC(=O)c2ccccc2)c2ccccc2n1  -4.21%
27. CCCCCC/C(=N/O)c1ccccn1  -3.95%
28. Nc1ccc(Br)cc1C(=O)O  -3.82%
29. CNC(=O)Nc1ccc2nc(C)sc2c1  -3.76%
30. CCN1CCN(c2cc(C)c3cc(NC(=O)c4cccnc4Cl)ccc3n2)CC1  -2.95%
31. CC1CC(C)(C)NC(C)c2ccccc21 (centres undefined)  -2.84%
32. CCOc1ccc(N2C(=O)CNC2=S)cc1  -2.82%
33. COc1ccccc1C1C([N+](=O)[O-])=C(N)Oc2c1c(=O)oc1ccccc21 (centres undefined)  -2.62%
34. CCOc1ccc(N2CC(=O)N(c3ccc(OCC)cc3)CC2=O)cc1  -2.5%
35. CCCOc1ccc2c(C)c(CC(=O)OC)c(=O)oc2c1  -2.3%
36. CC1=CC(C)(C)Nc2ccc(OC(=O)c3cccnc3)cc21  -2%
37. CCCC(=O)Nc1nc2ccc(NC(=O)c3ccc(Br)o3)cc2s1  -1.78%
38. Cc1ccc(NC(C)c2cc(Cl)ccc2O)cc1 (centres undefined)  -1.72%
39. CC1=C(C#N)C(NC(=O)C(C)(C)C)(C(F)(F)F)C(=O)N1 (centres undefined)  -1.62%
40. O=C(COc1ccc(Cl)cc1)Nc1ccccc1N1CCOCC1  -1.58%
41. O=C(NNC1=NCCC1)c1cccc(S(=O)(=O)N2CCCC2)c1  -1.54%
42. CC(C)Sc1nnc([C@@H](N)Cc2ccccc2)o1  -1.26%
43. Cc1c(CN2CCCCC2C)c(=O)n(-c2ccccc2)n1C (centres undefined)  -1.26%
44. CCOC(=O)CN1C(=O)C(CC)Oc2ccccc21 (centres undefined)  -1.23%
45. CCCCNC(=O)COC(=O)c1ccc(Cl)c(S(N)(=O)=O)c1  -0.33%
46. Nc1ccc(O)c2c1C(=O)c1ccccc1C2=O  0.25%
47. CSCCC(NC(=O)c1ccc(C(C)(C)C)cc1)C(=O)O (centres undefined)  0.53%
48. Nc1ccc(Oc2cccc(Oc3ccc(N)cc3)c2)cc1  0.76%
49. COc1ccc(Cl)cc1-c1n[nH]c(=S)n1C1CCCCC1  0.84%
50. COc1ccc2nc(SCC(=O)NCCc3ccccc3)[nH]c2c1  0.98%
51. CCCCCC(=O)N/N=C(\C)c1ccccn1  1.4%
52. O=C1CC(c2cccc(F)c2)c2c(c3ccccc3[nH]c2=O)O1 (centres undefined)  1.98%
53. CCc1ccccc1NC(=O)c1ccc(Cn2cc([N+](=O)[O-])cn2)cc1  2.06%
54. O=c1c2ccccc2nc(-c2ccccc2)n1-c1ccccc1  2.18%
55. Cc1cccc(N=Cc2c(O)cc(C)oc2=O)c1  2.51%
56. NS(=O)(=O)c1ccc(NC(=O)c2c(Cl)cccc2Cl)cc1  2.71%
57. Cc1ccccc1-n1c(C)nc2ccccc2c1=O  2.88%
58. CCOC(=O)CN(Cc1sccc1C)C(=O)Nc1ccc(OCC)cc1  3.69%
59. CC(C)Cc1nnc(NS(=O)(=O)Cc2ccccc2)s1  3.7%
60. CC(=O)c1cccc(CN2CCC(CO)(CCCc3ccccc3)CC2)c1  3.9%
61. O=C(Nc1cccc(NC(=O)c2cccs2)c1)c1ccc2c(c1)OCCO2  4%
62. CC(C)NC(=O)COC(=O)c1cc(Br)ccc1Cl  4%
63. Cc1nn(C(=O)c2c(-c3ccccc3)noc2C)c(C)c1N=Nc1cc(C(F)(F)F)cc(C(F)(F)F)c1  4.12%
64. CNC(=O)COC(=O)c1cc(F)c(F)cc1Cl  4.23%
65. COc1ccccc1OCC#CCN1CCCCCC1  4.4%
66. C=CCNC(=O)c1onc(CSc2cc(C)cc(C)c2)c1C(=O)NCC=C  4.46%
67. Cc1ccc(CN2CCc3c(OCC(=O)Nc4cc(C)ccc4C)cccc3C2=O)cc1  4.57%
68. COc1ccc(NC2=NCC(C)S2)cc1 (centres undefined)  5.03%
69. Cc1cc(N2CCN(C)CC2)nc2ccc(NC(=O)c3ccc(Br)o3)cc12  5.2%
70. O=c1[nH]c(SCc2nc3ccccc3n2Cc2ccccc2)nc2ccccc12  5.31%
71. CC(/C=C/c1ccccc1)=N\Nc1nc(-c2ccccc2)cs1  5.57%
72. O=C(OCc1nnc(-c2ccccc2)o1)c1ccco1  5.59%
73. Cc1nc2ccc(NC(=O)c3ccco3)cc2s1  5.89%
74. Clc1cc(Cl)cc(Nc2ncn[nH]2)c1  5.96%
75. Cc1ccc(-c2nnc(-c3ccc(NC(=O)c4ccco4)cc3)o2)cc1  6.39%
76. COC(=O)c1ccccc1NC(=O)CSc1nnc(-c2ccc(C)cc2)o1  6.5%
77. O=C(CSc1n[nH]c(-c2cccs2)n1)NCc1ccc2c(c1)OCO2  6.67%
78. COc1ccc(OC)c2c1C(=O)c1ccccc1C2=O  6.76%
79. CCCNC(=O)COC(=O)c1cc(SC)ccc1Cl  7.67%
80. O=C(COc1ccc(OCc2ccccc2)cc1)NN=C1CCCC1  7.98%
81. O=c1c2cn[nH]c2[nH]c(=S)n1-c1cccc2ccccc12  8.18%
82. Cc1ccc(-c2nn(-c3cccc(F)c3)cc2CNCCc2ccncc2)o1  8.28%
83. Brc1ccc2ncc(Br)cc2c1  9.05%
84. CCCCn1nnc(NC(=O)c2ccc(-c3ccccc3[N+](=O)[O-])o2)n1  9.1%
85. CCCCNC(=O)COC(=O)c1ccc(F)cc1Cl  10.1%
86. CCOC(=O)c1cnc2ccc(OCC)cc2c1NCc1cccnc1  10.7%
87. Cc1ccc(SCC(=O)NC(=O)NC(C)C)c(C)c1  11.6%
88. Cc1ccc(-c2nn(-c3cccc(F)c3)cc2CNCc2cccnc2)o1  12.8%
89. O=C(CN1CCN(c2ccccc2Cl)CC1)NC1CCCc2ccccc21 (centres undefined)  14.2%
90. CCc1ccc(NS(=O)(=O)c2ccc(OC)c(C)c2)cc1  16.8%
91. COc1ccc(CN(C)C(=O)CCl)cc1  17.4%
92. CCOC(=O)c1cnc2ccc(OC)cc2c1NCc1ccccc1  20.8%
93. N#CC1=C(N)NC(SCC(=O)c2ccc(Cl)cc2)=C(C#N)C12CCCC2  21.4%
94. CCOC(=O)c1cccc(NC(=O)/C=C/c2ccc([N+](=O)[O-])cc2)c1  22.2%
95. CCN(CC)CCOC(=O)c1ccc(NC(=O)c2cn(-c3ccccc3)nc2-c2cccs2)cc1  31.3%
96. CCCCOc1cccc(-c2nnc(N)s2)c1  37.6%
97. CC(C)(C)NC(=O)COC(=O)c1cc(F)c(F)cc1Cl  38.6%
98. O=C(Nc1nnc(C2CC2)s1)c1cc(-c2ccccc2)nn1-c1ccccc1  43.6%
99. Cc1ccc(NC2=NCC(Cc3ccc(Br)cc3)S2)cc1 (centres undefined)  44.8%
100. O=C(Oc1ccc2ccccc2c1)c1ccco1  53.4%
101. COc1ccc(NC(=S)N(Cc2ccc(Cl)cc2)Cc2ccc(C(=O)O)cc2)cc1Cl  61%
102. CN(Cc1ccc(Cl)cc1)C(=O)CCl  63%
103. CCOC(=O)c1ccc(-n2c(CN3CCN(CC)CC3)nc3ccc([N+](=O)[O-])cc3c2=O)cc1  64.1%
104. O=C(OCC#CCSc1nnc(-c2cccc3ccccc23)o1)c1ccco1  64.9%
105. CCOC(=O)c1ccc(-n2c(CN3CCOCC3)nc3ccc([N+](=O)[O-])cc3c2=O)cc1  69.4%
106. Cc1ccccc1-c1ncc(CN2CCC(CO)(CCCc3ccccc3)CC2)cn1  69.6%
107. Cc1nc2ccc(NC(=O)N(C)c3ccccc3)cc2s1  76.8%
108. Clc1ccc(Nc2ncn[nH]2)cc1  77.2%
109. N#CC1=C(N)NC(SCC(=O)c2ccc(Br)cc2)=C(C#N)C12CCCCC2  79.4%
